In PubChem BioAssay AID624202 (National Center for Advancing Translational Sciences (NCATS), 2012):
Screen size: about 380,000 compounds; about 4,000 (1.1%) were called active. Entries that show only a call come without a potency. Another 3% or so got no clear call; they are omitted. The call rests on the fitted dose curve; in most records, active means well fitted activation curve with a large enough effect; inconclusive means small, poorly fitted or top-dose-only effect; inactive means no such curve, though single readings can be large or run the other way. For the sample, actives were picked, then their nearest neighbours and some compounds at random.

experiment: qHTS Assay to Identify Small Molecule Activators of BRCA1 Expression; conditions: MCF7-BRCA1-FFLuc reporter, luminescence, 48 h; series mostly up to 46.1 µM; further: nearly all actives have a fitted effect of over 80% in size
Summary of the method: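 Using MCF7 cells harboring a BRCA1 firefly luciferase reporter, plated 2 h before compound pinning, the screen measured luminescence after 48 h incubation. Responses were normalized to DMSO and 10 microM genistein, then fitted for concentration-effect.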
Potency means the concentration at half of the fitted maximal effect.

Structure (SMILES) | Potency
Cc1ccc2c(c1)N(CC(=O)NCC1CCCO1)C(=O)CO2 (configuration not stated) | inactive
Cc1ccc2c(Cl)c(C(=O)NCCCn3ccnc3)sc2c1 | inactive
C=COC(=O)N1CCN(/[N+]([O-])=N/Oc2ccc([N+](=O)[O-])cc2[N+](=O)[O-])CC1 | inactive
O=C(COC(=O)c1ccccc1OCCOc1ccccc1)Nc1cccc(Br)c1 | inactive
O=C(O)c1ccccc1CSc1nc2ccccc2s1 | 5.62 µM (active)
CC(=O)Nc1cccc(NC(=O)CSc2nccn2Cc2ccc(F)cc2)c1 | inactive
O=C(Nc1ccccn1)C1CCN(S(=O)(=O)c2ccc3c(c2)OCCO3)CC1 | inactive
COc1ccc(-n2ccnc(NCCc3ccc(Cl)cc3)c2=O)cc1OC | inactive
COc1ccccc1Cn1c(CO)nc2ccccc21 | inactive
O=C(NCCC1=CCCCC1)c1ccc(Cl)c([N+](=O)[O-])c1 | 7.94 µM (active)
O=C(COc1ccc(Cl)cc1)NCCC1=CCCCC1 | inactive
CC1CCN(CC(=O)c2c[nH]c3ccccc23)CC1 | inactive
Cn1cccc1C(=O)OCC(=O)NCCc1ccccc1 | inactive
O=C1N/C(=N\N=C\c2ccco2)SC1Cc1ccc(F)cc1 (configuration not stated) | inactive
COc1ccccc1-c1c(C)nn2c(C)c(C(C)=O)cnc12 | inactive
CC(C)N(Cc1nnc(-c2ccc(Cl)cc2)o1)C(=O)C1=COCCO1 | inactive

Structure (SMILES) | Potency
COc1ccc(-n2nnc(-c3nsc(NC(=O)c4ccc(C)c(C)c4)n3)c2C)cc1Cl | inactive
CC(C)(C)OC(=O)NCCCCCC(=O)N/N=C/c1coc2ccccc2c1=O | 11.2 µM (active)
Cc1ccc(OCc2cc(C(=O)N(C)CCn3ccnc3C)no2)cc1C | inactive
CC(C)(C)C1CCC(C(=O)NCC(c2cccs2)N2CCOCC2)CC1 (configuration not stated) | inactive
Cc1cccc(OCCSc2nc3ccccc3n2CC(=O)N2CCCCC2)c1C | inactive
Cc1ccc(OCC(=O)OCc2cc(=O)n3nc(C4CC4)sc3n2)cc1 | inactive
Cn1c(=O)c2c(nc(NCCc3ccccc3)n2Cc2ccccc2Br)n(C)c1=O | inactive
CCCCOC(=O)Nc1nccs1 | inactive
O=C(CN1CCCCCC1)Nc1ccc(Br)cc1Br | 5.62 µM (active)
Nc1nc(COC(=O)CCC(=O)c2ccc(Cl)cc2)nc(Nc2ccccc2)n1 | inactive
Cc1ccccc1-n1c(=O)c2ccccc2n(Cc2ccc(F)cc2)c1=O | inactive
CN(Cc1ccccc1)c1ccc(/C=C/c2ccnc3ccccc23)cc1 | inactive
COc1ccc(-c2[nH]c3c(c2-c2c(-n4cccc4)n(C)c(=O)n(C)c2=O)c(=O)n(C)c(=O)n3C)cc1 | inactive
CCS(=O)(=O)n1nc(-c2ccccc2)nc1SCc1ccccc1 | 3.98 µM (active)
COc1cc(-c2noc(-c3ccc(N4CCCC4)c([N+](=O)[O-])c3)n2)cc(OC)c1OC | inactive
COc1ccccc1C(=O)NCCn1cc(SCc2ccccc2Cl)c2ccccc21 | inactive
